12-LOX inh – blocks human arachidonate 12S-lipoxygenase | purified 12hLO, xylenol orange hydroperoxide absorbance | AID 1671190 | Potency, µM (top dose mostly 108 µM), for the others: top-dose activity change, negative = inhibition, hits mostly inhibitors | P18054 | hit rate 1.1% among 580,000; note: potency is the fitted concentration of half-maximal effect
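Purified human 12hLO (150 nM final) in 25 mM Hepes, 0.01% Triton X-100, pH 7.0 was preincubated 15 min at room temperature with compound. Then 40 uM arachidonic acid was added, 30 min. Hydroperoxide was read by Fe-XO absorbance ratio 573/405 nm.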
HT1080-NT tox – kills 2HG-producing HT-1080-NT fibrosarcoma cells; Potency, µM (titrated, usually from 46.1 µM), for the others: at the top dose activity, negative = less viability, most hits filed as cytotoxic; hit rate 1.6% among 360,000; HT-1080-NT fibrosarcoma viability, CellTiter-Glo ATP luminescence, 48 h;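 note: NT is the 2HG producing partner of a matched IDH1 knockdown line; potency is the fitted concentration of half-maximal effect; 0% = DMSO-treated cells and -100% = media-only wells without cells; nearly all actives have a fitted effect of over 55% in size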
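Fibrosarcoma NT cells, 750 per well in 5% FBS RPMI, were exposed to compound for 48 hours. Viability: CellTiter-Glo luminescence.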
HT1080 IDH1KD tx – toxicity to HT-1080 IDH1 knockdown cells (counter line); HT-1080 IDH1 knockdown viability, ATP luminescence, 48 h; Potency, µM (doses to about 46.1 µM), without a hit: at the top dose activity, negative = toxicity, hits mostly cytotoxic; hit rate 2% among 360,000;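 note: potency is the fitted concentration of half-maximal effect; 0% = DMSO wells and -100% = cell-free medium wells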
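Viability of IDH1-knockdown HT-1080 fibrosarcoma cells was assessed by CellTiter-Glo after 48 h at 37 °C with titrated compound; concentration-effect curves were classified by fit quality and response size.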
DT40 TDP1 no CPT – qHTS for Inhibitors of human tyrosyl-DNA phosphodiesterase 1 (TDP1): qHTS in cells in absence of CPT | DT40 Tdp1-/- hTDP1 cells, no CPT, ATP luminescence, 48 h | Potency, µM (titrated, usually from 46.2 µM), for the others: at the highest dose activity change, negative = growth inhibition, usual class: inhibitors | hit rate 15% among 420,000; note: potency is the fitted concentration of half-maximal effect; nearly all actives have a fitted effect of over 55% in size
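Cells were dispensed at 400 per well, compounds added by pin tool, plates incubated ≥48 hr at 37 °C, then CellTiter-Glo added for 30 min at room temperature before luminescence reading. Line: DT40 Tdp1-/- complemented with hTDP1; camptothecin omitted.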
IL1B secr inh – inflammasome signaling inhibition, IL-1 beta readout; THP-1 LPS/ATP IL-1B secretion, AlphaLISA, 16 h; hits give low values; AID 743279; hit rate 4.7% among 360,000; activity change, % at 57.5 µM; in the data active = activity change below about -50%; inconclusive = mostly about -30% to -49%
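THP-1 cells pretreated 1 hr with compounds (up to 57.5 uM final), then stimulated with LPS (250 ng/mL final) plus ATP (1.25 mM final); secreted IL-1B measured by AlphaLISA after 16 hr, decreased signal indicating inhibition.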
TDP1 cell CPT – DT40-hTDP1 cell growth loss with CPT | chicken DT40 Tdp1-/-;hTDP1 cells + 20 nM CPT, ATP luminescence, 48 h | hit rate 12% among 420,000 | Potency, µM (highest dose often 46.2 µM), for the others: top-dose activity change, negative = growth inhibition, hits mostly inhibitors; note: potency is the fitted concentration of half-maximal effect; nearly all actives have a fitted effect of over 55% in size
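Chicken DT40 Tdp1-/- cells stably complemented with human TDP1 were seeded at 400 cells/well in medium containing 20 nM camptothecin, exposed to pin-transferred compounds, and grown at 37 °C for at least 48 hr. Viability was read as ATP luminescence.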
Numbers without * were called inactive; ? = inconclusive; nt = no result given; ! = not active in a repeat; [ ] = remark or other dose. The entries come from a sample that favours hits as a whole. Unless noted, calls come from the whole dose curve; as a rule, active = well fitted curve in the direction sought with a large enough effect; inconclusive = small, poorly fitted or top-dose-only effect, or another doubt; inactive = no such curve, though single readings can be large; an effect the other way counts as inactive or inconclusive. Unless noted, % is set by controls: 0 for no effect and ±100 for the full control effect.

SMILES	12-LOX inh	HT1080-NT tox	HT1080 IDH1KD tx	DT40 TDP1 no CPT	IL1B secr inh	TDP1 cell CPT
Cc1cccc(OCC(=O)N2[C@H]3CC[C@@H]2c2cnc(-c4ccccc4)nc2C3)c1	28%	nt	nt	nt	nt	nt
COc1ccc(-n2nnnc2C(c2cccc3ccccc23)N2CCC3(CC2)C(=O)NCN3c2ccccc2)cc1 (stereo not drawn)	-35%	-15%	-21%	9.2µM*	?	-93%
COc1cc(CNCCc2c[nH]c3ccccc23)cc(OC)c1OC	-4%	-4%	-6%	?	?	?
CC[C@H]1CN2CC[C@@]3(C(=O)Nc4ccccc43)[C@@H]2C[C@@H]1/C(=C\OC)C(=O)OC	nt	8%	11%	-7%	-1	0%
Cc1cccc(-n2c(/C=C/c3ccc([N+](=O)[O-])o3)nc3ccccc3c2=O)c1	-34%	5%	?	4.6µM*	-104*	3.3µM*
COC(=O)C1=C(c2ccc(F)cc2OCc2ccccc2)C[C@@H]2CC[C@H]1N2C(=O)NCc1ccc(C(F)(F)F)cc1	11%	-2%	-4%	?	-52*	23µM*
CCC(=O)c1ccc(OCC(=O)N2CCN(CC(=O)Nc3ccccc3C(F)(F)F)CC2)cc1	-17%	-18%	-11%	15µM*	10	?
Cc1ccsc1C(=O)C1CCCN(Cc2ccccc2O)C1 (stereo not drawn)	-12%	-14%	-8%	?	-18	-21%
COc1ccc(-c2cc([C@H]3CN4CC[C@H]3C[C@@H]4CNC(=O)c3cccs3)n(C)n2)cc1	67%	nt	nt	nt	nt	nt
COc1ccccc1CN1CCN(C(=O)COc2cccc(C)c2)CC1	?	0%	-2%	21µM*!	-6	?
CN(C)Cc1ccccc1-c1ccc2n(c1=O)C[C@H]1C[C@@H]2CN(C(=O)c2cnccn2)C1	-14%[176 µM]	nt	nt	nt	nt	nt
Cc1ncc2c(n1)C[C@@H]1CC[C@H]2N1C(=O)c1sccc1C	-2%	nt	nt	nt	nt	nt
O=C1NC(=O)C(=Cc2cccs2)C(=O)N1	-13%	2%	-10%	16µM*	-18	18µM*
O=C(Cc1ccc(N(CCCl)CCCl)cc1)NC(Cc1ccc(Cl)cc1)C(=O)O (stereo not drawn)	-33%	15%	9%	?	0	?
CCn1c(C2CCCNC2)nn(C)c1=O (stereo not drawn)	27%	nt	nt	nt	nt	nt
Fc1ccc(CCNCc2ccc(Cl)c(Cl)c2)cc1	?	?	?	-26%	-53*	?
Cn1cc(CN2CCN(C(=O)Cc3ccsc3)CC2)ccc1=O	13%	nt	nt	nt	nt	nt
Cc1nc2ccccc2c(=O)n1-c1ccccc1Cl	nt	nt	nt	24µM*	nt	?
CN(C)S(=O)(=O)c1ccc(C(=O)NCCSc2c(-c3ccccc3)[nH]c3ccccc23)cc1	-6%	nt	nt	6.5µM*	nt	6.5µM*
CNC(C)CCC=C(C)C (stereo not drawn)	nt	nt	nt	15µM*	nt	?
COc1ccccc1CNC(=O)CN1CCCC1=O	28%	nt	nt	nt	nt	nt

Source: PubChem (National Center for Advancing Translational Sciences (NCATS))
